Shown are actives, neighbours in structure and some others; about 8% of the full set was active somewhere.
FMDV antiviral: High Throughput Screening for Foot and Mouth Disease Virus Antivirals | FMDV antiviral cell-based qHTS | Potency, µM (doses to about 57.9 µM), for the others: at the highest dose activity change, negative = inhibition, hits mostly inhibitors | actives 1.2% (n = 410,000) | AID 1159524, 2015; calls by dose curve; tested in HEK293T cells; also: read-out not given here; potency is read from the fitted curve at half-maximal effect; % is scaled to controls: 0 for no effect and ±100 for the full control effect; nearly all actives have a fitted effect of over 45% in size
Marburg entry inh: qHTS for inhibitors of binding or entry into cells for Marburg Virus; Marburg virus pseudotyped entry inhibition, cell reporter; Potency, µM (highest dose often 37.8 µM), inactives show at the highest dose activity change, negative = inhibition, actives largely listed as inhibitors; actives 1.8% (n = 300,000); calls by dose curve; tested in HEK293 cells; also: potency is read from the fitted curve at half-maximal effect; % is scaled to controls: 0 for no effect and ±100 for the full control effect
SARS PLpro yeast: qHTS of Yeast-based Assay for SARS-CoV PLP | S. cerevisiae expressing SARS-CoV PLpro, growth rescue | Potency, µM (series often up to 32.9 µM), inactives show top-dose activity, positive = growth rescue, most hits filed as activators | actives 0.19% (n = 330,000) | AID 485353, 2010; calls by dose curve; also: potency is read from the fitted curve at half-maximal effect; 0% is about no effect; nearly all actives have a fitted effect of over 55% in size
LASV entry inh: qHTS for Inhibitors of binding or entry into cells for Lassa Virus; Lassa virus pseudotype entry inhibition, cell reporter; Potency, µM (top dose mostly 37.9 µM), inactives show top-dose activity change, negative = inhibition, usual class: inhibitors; AID 540256, 2011; actives 1.2% (n = 300,000); calls by dose curve; tested in HEK293 cells; also: potency is read from the fitted curve at half-maximal effect; % is scaled to controls: 0 for no effect and ±100 for the full control effect; nearly all actives have a fitted effect of over 50% in size
HCMV inh: qHTS Assay for inhibitors of the human cytomegalovirus (HCMV). HFF cells, HCMV-luciferase reporter, 72 h; stronger effect = lower value. AID 1259415, 2018. activity change, negative = inhibition, % at 57.5 µM. actives 4.5% (n = 410,000); in the data active = activity change below about -60%; inconclusive = no clear call, values can overlap the other calls; inactive = above about -39%; also: % is scaled to controls: 0 for no effect and ±100 for the full control effect
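Two compound doses tested in HFFs infected with HCMV-luciferase, MOI 1 PFU/cell, 72 h at 37C. Lysate luminescence read with OneGlo; data normalized against buffer-only and 10uM Salinomycin inhibitor controls.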
HCV inh: qHTS Assay for Inhibitors of Hepatitis C Virus (HCV). Huh7.5.1 HCVcc-Cre infection, luciferase reporter, 44 h. Potency, µM (highest dose often 41.8 µM), inactives show top-dose activity change, negative = inhibition, actives largely listed as inhibitors. actives 3.4% (n = 340,000); also: potency is read from the fitted curve at half-maximal effect; % is scaled to controls: 0 for no effect and ±100 for the full control effect
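Antiviral activity was scored by luciferase reporter output from cells infected with HCVcc-Cre (~0.5 moi) in presence of compound, 44 h infection period, cells seeded 1,000/well 4 h prior.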
HCV confirm: qHTS Assay for Inhibitors of Hepatitis C Virus (HCV): Confirmation Assay for Cherry-picked Compounds; shares compounds with HCV inh; HCVcc-Cre infectious virus cell assay, luciferase, inhibition; Potency, µM (series often up to 41.8 µM), inactives show top-dose activity, negative = inhibition, hits mostly inhibitors; actives 78% (n = 640); AID 720575, 2013; also: potency is read from the fitted curve at half-maximal effect; nearly all actives have a fitted effect of over 80% in size
HCV cytotox: qHTS Assay for Inhibitors of Hepatitis C Virus (HCV): Cytotoxicity Counterscreen for Cherry-picked Compounds; Potency, µM (doses to about 41.8 µM), without a hit: at the top dose activity change, negative = cytotoxicity, usual class: inhibitors; shares compounds with HCV inh; HCV host cell line cytotoxicity counterscreen; actives 22% (n = 640);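 also: potency is read from the fitted curve at half-maximal effect; 44 h compound exposure; % is scaled to controls: 0 for no effect and ±100 for the full control effect; nearly all actives have a fitted effect of over 55% in size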
Starred values were filed as active, the others as inactive; ? = inconclusive; · = not tested or not shown; [ ] = remark or other dose. Unless noted, calls follow the shape of the dose curve; as a rule, active = well fitted curve in the direction sought with a large enough effect; inconclusive = small, poorly fitted or top-dose-only effect, or another doubt; inactive = no such curve, though single readings can be large; an effect the other way counts as inactive or inconclusive.

SMILES | FMDV antiviral | Marburg entry inh | SARS PLpro yeast | LASV entry inh | HCMV inh | HCV inh | HCV confirm | HCV cytotox
Cc1ccc(C(=O)N2CCc3cc(CNS(=O)(=O)c4ccc(Cl)s4)ccc32)cc1 | -13.5% | · | · | -25.5%[46.1 µM] | -9.4 | · | · | ·
COc1ccc(CNC(=O)c2ccc3c(=O)n4c(nc3c2)CCCCC4)cc1OC | ? | ? | 1.0% | ? | -74.5* | ? | 7.91µM* | ?
COc1ccccc1NC(=O)c1ccc(NC(=O)c2cc3c(s2)CCC3)cc1 | ? | ? | ? | -25.1% | -24.2 | 8.91µM* | 8.87µM* | 17.0%
Cn1c(=O)c2c(nc(SCC(=O)NCc3ccc4c(c3)OCO4)n2Cc2ccccc2)n(C)c1=O | 0.0% | -11.6% | 3.7% | 7.4% | -17.7 | 2.3% | ? | 13.0%
CCNCc1cc(Cl)c(OCc2ccccc2)c(OCC)c1 | 0.0% | ? | 0.0% | ? | ? | ? | · | ·
COC(=O)c1ccc2c(=O)n(CCO)c(=S)[nH]c2c1 | -1.5% | 7.2% | 3.4% | 7.5% | -8.1 | 8.4% | · | ·
CCOc1ccc(S(=O)(=O)Nc2ccc3oc(C)c(C(=O)OC(C)C)c3c2)cc1 | 63.8% | · | · | -20.6%[46.1 µM] | 29.7 | · | · | ·
Cn1c(=O)c2c(nc(SCC(=O)NCc3ccc4c(c3)OCO4)n2Cc2ccc(F)cc2)n(C)c1=O | -22.9% | -12.5% | -1.8% | -24.3% | -35.6 | ? | 14.1µM* | 25.8%
O=C(CNC(=O)c1ccc(Cl)cc1)OCC(=O)c1ccccc1 | -2.9% | ? | ? | 6.9% | -31.0 | 5.3% | · | ·
O=C(CN1Cc2ccccc2OC(c2ccsc2)C1)NCc1ccc2c(c1)OCO2 (centres undefined) | -2.6% | · | · | · | · | · | · | ·
COc1ccc(/C=N\NC(=O)c2ccccc2Br)cc1COc1c(F)c(F)cc(F)c1F | -21.3% | 6.31µM* | -4.6% | ? | -81.1* | 5.01µM* | 4.45µM* | 22.3µM*
COc1ccc(OC)c(NC(=O)c2nnn(Cc3ccccc3C)c2N)c1 | 18.6% | ? | 6.0% | -6.9% | 0.2 | 7.08µM* | 22.3µM* | 43.2%
CCc1nc(-c2cc(S(=O)(=O)N3CCN(c4ccccc4)CC3)ccc2OC)no1 | -15.6% | 21.7%[46.1 µM] | · | 21.0%[46.1 µM] | 3.8 | · | · | ·
COc1ccc(C(=O)c2cn(Cc3ccccc3F)c3cc4c(cc3c2=O)OCO4)cc1 | 0.0% | 4.0%[46.1 µM] | · | 5.2%[46.1 µM] | -2.2 | · | · | ·
CNc1nc(N/N=C/c2cc3c(cc2[N+](=O)[O-])OCO3)nc(Nc2ccccc2)n1 | ? | 16.4µM* | -1.2% | ? | -99.5* | 1µM* | 14.1µM* | 31.5µM*
Cc1csc(N2CCN(c3cc4c(cc3Cl)nc(-c3ccncc3)n4CCCN3CCCC3)CC2)n1 | ? | · | -3.8% | · | 6.1 | ? | 14.1µM* | 66.9%
COc1ccccc1CC(=O)Nc1cc2oc3ccccc3c2cc1OC | · | ? | -6.1% | 4.1% | -8.0 | 3.98µM* | 12.5µM* | 22.0%
CCCn1c(NC(=O)c2cccc(S(=O)(=O)N3CCCC3)c2)nc2ccccc21 | 31.6µM* | 6.51µM* | 4.6% | ? | -96.9* | 5.01µM* | 9.95µM* | 8.87µM*
COc1cc(NC(=O)c2ccc3c(c2)OCO3)ccc1NC(=O)c1ccco1 | 15.5% | 3.5%[46.1 µM] | 20.3% | -2.0% | -7.5 | ? | ? | 8.2%
O=C(CSc1ccccc1)NCc1ccc2c(c1)CCN2C(=O)c1ccccc1 | 3.2% | · | · | ? | 18.7 | · | · | ·

Compound activity (PubChem BioAssay)
